Counter-ions that a name gives are not always drawn. ± gives the standard deviation.
Tested on: Danio rerio Tg(wt1b:EGFP) embryo, pronephros
Experiment: glomerular separation, fold change vs DMSO control; higher = glomeruli further apart (abnormal)
Details: 25 µM; exposure: 24-48 hpf
In short: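 Features are reported as fold changes against the mean of same-day DMSO-treated embryos. Before that, values more than 2 SD away from the feature mean were excluded. The embryos, dechorionated Tg(wt1b:EGFP) zebrafish, had been exposed from 24 to 48 hpf at 28.5°C to 25 μM compound in 0.5% DMSO in HEPES-buffered E3 with 0.003% PTU, and distances and angles came from 16 manually set points on maximum projections of dorsal pronephros images in Fiji.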

SMILES	glomerular separation
CC(Oc1c(Cl)cccc1Cl)C1=NCCN1 (stereo not given) [Lofexidine]	1.06 ± 0.22
CCC(=O)[C@@]1(C)[C@H](C)C[C@H]2[C@@H]3CCC4=CC(=O)C=C[C@]4(C)[C@H]3[C@@H](O)C[C@@]21C [Rimexolone]	1.28 ± 0.36
CC(=O)Oc1cc(C(F)(F)F)ccc1C(=O)O [Triflusal]	1.26 ± 0.59
COC(=O)[C@@H]1[C@H]2C[C@H]3c4[nH]c5ccccc5c4CCN3C[C@@H]2CC[C@@H]1O [Yohimbine hydrochloride]	1.24 ± 0.41
COc1cc([S+](C)[O-])ccc1-c1nc2cccnc2[nH]1 (stereo not given) [Sulmazole]	0.979 ± 0.27
N=C(N)N/N=C/c1c(Cl)cccc1Cl [Guanabenz acetate]	1.12 ± 0.47
CC1CC(OC(=O)c2ccccc2O)CC(C)(C)C1 (stereo not given) [Homosalate]	0.865 ± 0.19
CCC(=O)O[C@@H](O[P@](=O)(CCCCc1ccccc1)CC(=O)N1C[C@H](C2CCCCC2)C[C@H]1C(=O)O)C(C)C [Fosinopril]	1.05 ± 0.44
Nc1nc(NC2CC2)c2ncn([C@H]3C=C[C@@H](CO)C3)c2n1 [Abacavir Sulfate]	0.958 ± 0.35
CC(C)(C#N)c1cc(Cn2cncn2)cc(C(C)(C)C#N)c1 [Anastrozole]	1.2 ± 0.37
CCCc1cc(C(N)=S)ccn1 [Prothionamide]	0.957 ± 0.36
CCn1cc(C(=O)O)c(=O)c2cnc(N3CCNCC3)nc21 [Pipemidic acid]	0.919 ± 0.32
CC[C@H]1OC(=O)[C@H](C)[C@@H](O[C@H]2C[C@@](C)(OC)[C@@H](O)[C@H](C)O2)[C@H](C)[C@@H](O[C@@H]2O[C@H](C)C[C@H](N(C)C)[C@H]2O)[C@](C)(O)C[C@@H](C)C(=O)[C@H](C)[C@@H](O)[C@]1(C)O [Erythromycin]	1.19 ± 0.74
C[C@H](CCC(=O)O)[C@H]1CC[C@H]2[C@@H]3[C@H](O)C[C@@H]4C[C@H](O)CC[C@]4(C)[C@H]3CC[C@]12C [Chenodiol]	2.11 ± 0.81
Nc1nc(=O)c2nc(CNc3ccc(C(=O)N[C@@H](CCC(=O)O)C(=O)O)cc3)cnc2[nH]1 [Folic acid]	0.808 ± 0.29
C[C@H](Cc1cc2c(c(C(N)=O)c1)N(CCCO)CC2)NCCOc1ccccc1OCC(F)(F)F [Silodosin]	0.726 ± 0.14
COCCCOc1ccnc(C[S+]([O-])c2nc3ccccc3[nH]2)c1C (stereo not given) [Rabeprazole Sodium salt]	0.694 ± 0.27
CC(C)NCC(O)c1ccc2ccccc2c1 (stereo not given) [Pronethalol hydrochloride]	0.915 ± 0.49
CCCC(CCC)C(=O)O [Valproic acid]	1.62 ± 0.94
CCN(CC)CCOC(=O)C1(C2CCCCC2)CCCCC1 [Dicyclomine hydrochloride]	1.3 ± 0.41

SMILES	glomerular separation
CC1(C)NC(=O)N(c2ccc([N+](=O)[O-])c(C(F)(F)F)c2)C1=O [Nilutamide]	1.14 ± 0.42
CCOC(=O)[C@@](C)(N)Cc1ccc(O)c(O)c1 [Methyldopate hydrochloride]	1.28 ± 0.62
O=C1C(O)=C([C@H]2CC[C@H](c3ccc(Cl)cc3)CC2)C(=O)c2ccccc21 [Atovaquone]	1.05 ± 0.35
CCCSc1ccc2[nH]c(NC(=O)OC)nc2c1 [Albendazole]	3.72 ± 1.5
Cc1ccc(N(CC2=NCCN2)c2cccc(O)c2)cc1 [Phentolamine hydrochloride]	1.13 ± 0.33
CCN(CC)CCOCCOC(=O)C1(c2ccccc2)CCCC1 [Carbetapentane citrate]	0.953 ± 0.34
O=C(NCCNCC(O)COc1ccc(O)cc1)N1CCOCC1 (stereo not given) [Xamoterol hemifumarate]	1.01 ± 0.28
C[N+]1(CCCCC[N+]2(C)CCCC2)CCCC1 [Pentolinium bitartrate]	1.28 ± 0.5
CCCc1nc2c(C)cc(-c3nc4ccccc4n3C)cc2n1Cc1ccc(-c2ccccc2C(=O)O)cc1 [Telmisartan]	1.22 ± 0.41
C[C@H](CCC(=O)O)[C@H]1CC[C@H]2[C@@H]3C(=O)C[C@@H]4CC(=O)CC[C@]4(C)[C@H]3CC(=O)[C@]12C [Dehydrocholic acid]	0.9 ± 0.25
O=C(O)CCNC(=O)c1ccc(/N=N/c2ccc(O)c(C(=O)O)c2)cc1 [Balsalazide Sodium]	0.832 ± 0.29
Nc1ccc(S(=O)(=O)Nc2ccc(Cl)nn2)cc1 [Sulfachloropyridazine]	0.92 ± 0.34
CC(C)NC(=N)NC(=N)Nc1ccc(Cl)cc1 [Proguanil hydrochloride]	1.2 ± 0.52
O=C1CC[C@@H](C(=O)N2CSC[C@H]2C(=O)O)N1 [Pidotimod]	1.03 ± 0.42
NC1CCN(c2nc3c(cc2F)c(=O)c(C(=O)O)cn3-c2ccc(F)cc2F)C1 (stereo not given) [Tosufloxacin hydrochloride]	0.995 ± 0.36
CC(C)NCC(O)COc1ccc(CCOCC2CC2)cc1 (stereo not given) [Betaxolol hydrochloride]	1.15 ± 0.6
O=C1CCC(N2C(=O)c3ccccc3C2=O)C(=O)N1 (stereo not given) [Thalidomide]	0.439 ± 0.097
O=c1[nH]c(=O)n([C@H]2C[C@H](O)[C@@H](CO)O2)cc1I [Idoxuridine]	1.12 ± 0.42
CNC(C)CCC=C(C)C (stereo not given) [Isometheptene mucate]	0.941 ± 0.26
O=C(O)c1cc(-c2ccc(F)cc2F)ccc1O [Diflunisal]	4.51 ± 2.5

— the supplement of paper PMC7366291
